The values that follow come from PubChem BioAssay (NCI).

About 83,000 compounds went through this panel and 20% of them were active in at least one assay; those are over-represented in the sample as a whole.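 Single-concentration screen, 48 h exposure, 96-well plates. Endpoint: percent growth. Below 10 = active.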 Unmarked numbers belong to inactive results. Calls of active or inactive are those of the source.

Test systems include DU-145 prostate; MALME-3M melanoma; MDA-MB-231 breast; RXF 393 renal; SF-268 CNS; SF-295 CNS; SF-539 CNS; UACC-257 melanoma; M14 melanoma; HCT-15 colon; HT29 colon; SNB-75 CNS; SNB-19 CNS; U251 CNS; PC-3 prostate; SK-MEL-5 melanoma; UACC-62 melanoma; LOX IMVI melanoma; SK-MEL-28 melanoma.
Common to all, as to assay: NCI-60 one-dose screen, 48 h (100 = growth as untreated, 0 = no growth, -100 = all killed)
Conditions in all cases: 10 µM unless noted

With `O=C(Nc1ccc(F)cc1)Nc1ccc(Br)c(C(F)(F)F)c1`, the growth with DU-145 prostate is 22.3%; in the assay with MALME-3M melanoma, -6.11% (active); with MDA-MB-231 breast, 7.99% (active); with RXF 393 renal, 26.8%; with SF-268 CNS, 22%; in the assay on SF-295 CNS, 3% (active). Also, the growth was 19.9% with SF-539 CNS; 1.49% (active) in the assay on UACC-257 melanoma; 15.3% with M14 melanoma; 8.12% (active) with HCT-15 colon; 6.61% (active) in the assay with HT29 colon; 22.2% in the assay on SNB-75 CNS. The growth with SNB-19 CNS is 19.8%; in the assay with U251 CNS, 11.6%; in the assay with PC-3 prostate it was 4.68% (active); in the assay with SK-MEL-5 melanoma, 4.53% (active); in the assay with UACC-62 melanoma, 21.7%; in the assay with LOX IMVI melanoma, -16.7% (active). In the assay on SK-MEL-28 melanoma, the growth was 20.8%.
`Nc1nc(Nc2ccc(OCc3cccc(F)c3)cc2)c2c(n1)[nH]c1ccc(O)cc12`: the growth was 10.4% with DU-145 prostate; -69.5% (active) with MALME-3M melanoma; -67.9% (active) in the assay on MDA-MB-231 breast; -76% (active) in the assay with RXF 393 renal; -14.7% (active) in the assay with SF-268 CNS; -69.2% (active) in the assay with SF-295 CNS. For the same molecule, the growth with SF-539 CNS was -84% (active); in the assay with UACC-257 melanoma, -31.2% (active); in the assay with M14 melanoma, -83% (active); in the assay with HCT-15 colon, -8.62% (active); in the assay with HT29 colon, -84.2% (active); in the assay on SNB-75 CNS, -63.5% (active). The growth was 12.3% in the assay with SNB-19 CNS; -91% (active) in the assay with U251 CNS; 4.64% (active) with PC-3 prostate; -78.1% (active) in the assay on SK-MEL-5 melanoma; -75.1% (active) with UACC-62 melanoma; -96% (active) with LOX IMVI melanoma. The growth with SK-MEL-28 melanoma is -67.4% (active).
As to `COc1ccc(-c2cc3ccc(N(C)C)cc3nc2N)c(F)c1`, the growth with DU-145 prostate was 56.1%; in the assay with MALME-3M melanoma it was 25.3%; with MDA-MB-231 breast, 48.5%; in the assay on RXF 393 renal, 32.4%; in the assay with SF-268 CNS, 56.5%; with SF-295 CNS, 25.4%. In addition, the growth with SF-539 CNS is 49.1%; in the assay on UACC-257 melanoma, 23.3%; with M14 melanoma, -60.5% (active); with HCT-15 colon, 31%; with HT29 colon it was 7.61% (active); with SNB-75 CNS, 55%. Also, the growth in the assay with SNB-19 CNS is 49.8%; with U251 CNS it was 31.3%; with PC-3 prostate it was 28.2%; in the assay with SK-MEL-5 melanoma it was -62.7% (active); in the assay on UACC-62 melanoma it was 48.2%; in the assay with LOX IMVI melanoma, 23.9%. Also, the growth with SK-MEL-28 melanoma was 38.4%.
Regarding `FC(F)(F)c1cn(CCN2CCOCC2)c2ncnc(Cl)c12`, the growth with DU-145 prostate was 57.8%; in the assay with MALME-3M melanoma it was 111%; in the assay with MDA-MB-231 breast it was 63.8%; with RXF 393 renal, 82.9%; in the assay on SF-268 CNS it was 67.5%; in the assay on SF-295 CNS, 96.5%. The growth with SF-539 CNS is 87%; in the assay with UACC-257 melanoma, 84%; in the assay with M14 melanoma, 38%; with HCT-15 colon it was 14.9%; in the assay on HT29 colon, 72.7%; in the assay on SNB-75 CNS, 78.1%. Moreover, the growth with SNB-19 CNS was 22.5%; in the assay with U251 CNS, 71.2%; in the assay on PC-3 prostate it was 28.1%; with SK-MEL-5 melanoma, 42.5%; with UACC-62 melanoma it was 53.2%; in the assay with LOX IMVI melanoma it was -63.9% (active). The growth with SK-MEL-28 melanoma was 72.4%.
Regarding `CC(=O)c1cc2c(c(O)c1C)C(=O)C(=O)c1c(O)cccc1-2`, the growth with DU-145 prostate was -94.8% (active); with MALME-3M melanoma, -83.1% (active); with MDA-MB-231 breast it was -79.3% (active); in the assay with RXF 393 renal, -90.2% (active); in the assay with SF-268 CNS, -45.8% (active); in the assay on SF-295 CNS it was -82.5% (active). In addition, the growth with SF-539 CNS is -98.3% (active); with UACC-257 melanoma, -95.7% (active); with M14 melanoma, -87.7% (active); with HCT-15 colon, -61.3% (active); in the assay with HT29 colon it was -15.5% (active); with SNB-75 CNS it was -98.2% (active). The growth in the assay with SNB-19 CNS is -85.9% (active); with U251 CNS, -94.5% (active); in the assay on PC-3 prostate, -26.4% (active); with SK-MEL-5 melanoma, -97.9% (active); in the assay with UACC-62 melanoma, -71.6% (active); in the assay on LOX IMVI melanoma it was -49.2% (active). Further, in the assay on SK-MEL-28 melanoma, the growth is -87.2% (active).
Regarding `O=C(CNc1cccnc1)Nc1ccc(C(=O)/C=C/c2ccc(Cl)cc2)cc1`, the growth in the assay on DU-145 prostate is 103%; in the assay with MALME-3M melanoma, 89.3%; in the assay on MDA-MB-231 breast, 77%; in the assay on RXF 393 renal, 98.8%; with SF-268 CNS, 91.4%; in the assay on SF-295 CNS it was 93.9%. The growth in the assay with SF-539 CNS was 99.6%; in the assay with UACC-257 melanoma it was 105%; with M14 melanoma it was 88.4%; with HCT-15 colon, 88.6%; in the assay with HT29 colon, 90%; in the assay with SNB-75 CNS it was 87.8%. The growth in the assay with SNB-19 CNS is 101%; in the assay on U251 CNS it was 82.1%; in the assay on PC-3 prostate, 89.4%; with SK-MEL-5 melanoma, 91.1%; in the assay on UACC-62 melanoma, 84.9%; in the assay with LOX IMVI melanoma, 86%. Moreover, the growth in the assay on SK-MEL-28 melanoma was 96.4%.
As to `C=C1C(=O)O[C@H]2[C@H]1CC/C(COC(=O)c1ccccc1)=C\CC[C@@]1(C)O[C@@H]21`, the growth is 6.11% (active) with DU-145 prostate; -65% (active) with MALME-3M melanoma; -37.1% (active) in the assay on MDA-MB-231 breast; -84% (active) in the assay on RXF 393 renal; 41% in the assay with SF-268 CNS; 60.8% with SF-295 CNS. Further, the growth is -65.5% (active) in the assay on SF-539 CNS; 30% with UACC-257 melanoma; -31.9% (active) in the assay with M14 melanoma; -66.1% (active) in the assay on HCT-15 colon; -62.7% (active) in the assay with HT29 colon; 68.8% in the assay with SNB-75 CNS. Also, the growth in the assay with SNB-19 CNS is 33.1%; in the assay on U251 CNS it was 26.8%; in the assay with PC-3 prostate, 35%; with SK-MEL-5 melanoma, 12%; in the assay on UACC-62 melanoma it was -66.9% (active); in the assay on LOX IMVI melanoma, -88.6% (active). Further, the growth in the assay with SK-MEL-28 melanoma is -33.9% (active).
On to `CC(C)(C)OC(=O)N1CC(Cn2cc(C(F)(F)F)c3c(Cl)ncnc32)C1`, for which the growth with DU-145 prostate is -100% (active); with MALME-3M melanoma it was 80.6%; in the assay with MDA-MB-231 breast it was 0.765% (active); with RXF 393 renal, -63.7% (active); with SF-268 CNS, -86.9% (active); in the assay on SF-295 CNS, 30.4%. For the same molecule, the growth with SF-539 CNS was 79.9%; in the assay on UACC-257 melanoma, -37.9% (active); in the assay with M14 melanoma, -87.4% (active); with HCT-15 colon, -41.4% (active); with HT29 colon, -62.2% (active); in the assay with SNB-75 CNS, -52.5% (active). Moreover, the growth in the assay with SNB-19 CNS was -89.8% (active); with U251 CNS, -98% (active); with PC-3 prostate, -75% (active); with SK-MEL-5 melanoma it was -84.6% (active); with UACC-62 melanoma it was -78.1% (active); in the assay with LOX IMVI melanoma, -86.9% (active). For the same molecule, in the assay with SK-MEL-28 melanoma, the growth was -79.6% (active).
